# Hits are enriched below; roughly 3% of the tested compounds scored in any of these assays.
# TRPM1 prom inh = inhibitors of MITF-driven TRPM1 promoter in melanoma cells | SK-MEL-5 TRPM1 promoter luciferase, 24 h | inhibition, % at 12.5 µM | 0.83% of 330,000 active;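 active = mean inhibition across replicates of 60% or more, whatever share of single replicates reaches that level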
# Peg3 promoter = inhibitors of Peg3 promoter. HeLa PEG-Prom luciferase reporter, luminescence, overnight. inhibition, % at 20 µM. 1.7% of 360,000 active;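 active = inhibition of at least 50% at 20 µM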
# KKLEB cytotox = reduces viability of KKLEB cystic fibrosis airway cells; KKLEB CF airway cells viability, ATPlite luminescence, overnight; hits give low values; cells stimulated with P. aeruginosa culture filtrate; activity change (cytotoxicity), % at 5 µM; 0.36% of 360,000 active; AID 602141;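 active = corrected activity change at or below -50% at 5 µM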
# CF NFkB block = blocks PAF-induced NF-kB reporter in cystic fibrosis cells. KKLEB NF-kB-GFP reporter, GFP fluorescence overnight. 0.86% of 360,000 active. inhibition, % at 5 µM;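 active = at least 50% inhibition at 5 µM, scaled per plate between neutral and stimulator controls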;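 note: PAF is a Pseudomonas aeruginosa culture filtrate used as stimulus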
# HIF-2a inh = inhibitors of HIF-2a; 786-0 RCC cells HIF-2a reporter, luciferase luminescence, overnight; inhibition, % at 18.8 µM; 0.72% of 360,000 active;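 active = inhibition of the luminescence signal of 40% or more relative to plate controls, in a single-dose primary screen at 18.75 µM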
# EBV LMP1 NFkB = Epstein-Barr LMP1 NF-kappaB reporter inhibition. inhibition, % at 12.5 µM. AID 504558. 0.69% of 350,000 active. LMP1-induced NF-kappaB luciferase reporter cells, luminescence; in the data active = inhibition above about 41%
# A number is an active result; . = inactive; ? = inconclusive; / = no result shown; ! = not active in a repeat.
SMILES,TRPM1 prom inh,Peg3 promoter,KKLEB cytotox,CF NFkB block,HIF-2a inh,EBV LMP1 NFkB
COC(=O)C1=C(C(=O)OC)[C@@H]2N(Cc3ccccc3)c3ccccc3[C@@]23C[C@@H](C(=O)OC)N(C(=O)COCc2ccccc2)C3=N1,.,55.4,.,.,.,.
C#CCOCCOCCOCCNc1nc(N2CCN(C(=O)CCCCCCCCCCNC(=O)Cn3cc(CCCCCN)nn3)CC2)nc(N2CCN(C(=O)CCCCCCCCCCNC(=O)[C@H]([C@@H](C)CC)n3cc(CCCCCN)nn3)CC2)n1,97,96,.,.,.,.
COc1cc(C(O)c2nc(-c3cccc(C#N)c3)cs2)ccc1F (stereo not drawn),/,.,.,.,.,/
Cc1nn(C)c(C)c1NS(=O)(=O)c1ccccc1,.,.,.,.,.,.
COc1cc(C(=O)O/N=C2\C=CC(=O)C=C2C)cc(OC)c1OC,.,.,.,.,.,.
Cc1ccc(C(NC(=O)N2CCCCC2)=C(Cl)Cl)cc1F,.,53,.,.,.,.
CCOC(=O)/C=C/C(=O)Nc1ccc(S(=O)(=O)N(C)c2ccccc2)cc1,.,59.2,.,.,.,.
O=C(CNc1ccc(C(F)(F)F)cc1)Nc1cccc(S(=O)(=O)N2CCCCC2)c1,/,.,.,.,.,.
CC(=O)c1sc(NC(=O)C2COc3ccccc3O2)nc1C (stereo not drawn),/,.,.,.,.,48.6
CCOC(=O)c1cnc2ccc(Cl)cc2c1NCCN(C)C,.,59,.,.,.,.
Cc1cccc(NC(=O)Nc2cccc(C#N)c2)n1,.,.,.,.,.,.
O=C1C2C(C(=O)N1/N=C/c1ccc([N+](=O)[O-])o1)C1C=CC2C12CC2 (stereo not drawn),.,.,.,.,.,.
COc1ccccc1CNS(=O)(=O)c1c(C)cc(C)cc1C,/,.,.,.,.,.
Cc1nc2ccccn2c(=O)c1NC(=O)c1ccc2c(c1)OCO2,/,.,.,.,.,.
Cc1nn(C)cc1CN(C)C(=O)C1CCC(=O)N(CCc2cccc(F)c2)C1 (stereo not drawn),/,.,.,.,.,.
CC1CC(C)CN(C(=O)/C=C/c2ccc([N+](=O)[O-])s2)C1 (stereo not drawn),82,.,.,.,.,.
CC(C)n1[nH]c2ccccc2c1=O,/,.,.,.,.,/
CC(=O)Nc1nc(C)c(-c2csc(Nc3ccccn3)n2)s1,.,.,.,56.1!,.,.
O=C(N1CCOCC1)C12OC3CC(CC(C3)O1)O2,/,.,.,.,.,/
O=C(Nc1cccc(Cl)c1)Nc1nccs1,.,.,.,.,.,.
CC(C)CN1C(=S)SC(C)(C)C1n1oc(=O)n(-c2ccc(Cl)cc2)c1=O (stereo not drawn),.,66.5,-56.2,65.4,.,.
C[C@]12C=CC(=O)C=C1CC[C@@H]1[C@@H]2[C@@H](O)C[C@@]2(C)[C@H]1CC[C@]2(O)C(=O)COC(=O)CCC(=O)NCCc1ccc(O)cc1,/,.,.,80,.,.
Cc1c(CCOC(=O)C23CC4(C)CC(C)(CC(C)(C4)C2)C3)sc[n+]1CC(=O)c1ccccc1,?,113,.,.,.,.
CCC(C)NS(=O)(=O)c1ccc(NC(=O)C(Sc2ccccc2)c2ccccc2)cc1 (stereo not drawn),.,.,.,.,.,.
COc1ccc(OC)c(CN2C(=O)CSCC2(C)C(=O)NC(C)C)c1 (stereo not drawn),/,/,/,/,.,/
SMILES,TRPM1 prom inh,Peg3 promoter,KKLEB cytotox,CF NFkB block,HIF-2a inh,EBV LMP1 NFkB
COc1ccccc1Cc1c(-c2ccc(OC)c(OC)c2)nc2c(Cl)cc(C(F)(F)F)cn12,/,/,/,/,.,/
OCCN1CCN(CC/C=C2/c3ccccc3Sc3ccc(Cl)cc32)CC1,.,87,.,.,.,80
Cc1ccc(C(=O)O/N=C(\N)c2ccccn2)cc1C,.,76,.,.,.,56
Cc1c(CCOC(=O)CC23CC4CC(CC(C4)C2)C3)sc[n+]1CC(=O)c1ccccc1,.,62,.,.,.,.
CC(C)(C)NC(=O)C(CCc1ccccc1)n1c(=O)c(-c2cc3ccccc3[nH]2)nc2ccccc21 (stereo not drawn),/,/,/,/,.,/
c1cnc2c(-c3ccc4nccn4c3)cccc2c1,/,.,.,.,.,/
CCN1CCN(Cc2ccc(C(=O)Nc3ccc(C)c(NCc4cnc(NC(=O)OC)cn4)c3)cc2C(F)(F)F)CC1,.,.,.,.,.,.
COc1ccccc1OCC(=O)N/N=C/C=C/c1ccc([N+](=O)[O-])o1,76,.,.,.,.,.
O=C(CNC(=O)c1cccc(Br)c1)N/N=C/c1cc(Br)cc(Br)c1O,.,54,.,.,.,.
CCOC(=O)C1=CCN(S(=O)(=O)c2ccc(C)cc2)C1c1cccc(Cl)c1 (stereo not drawn),/,.,.,.,.,/
OCCN1CCN(c2ncnc3c2ncn3[C@H]2CN(Cc3ccncc3)C[C@@H](CO)O2)CC1,/,.,.,.,.,/
CC(O)CNCCCOc1ccc(Cl)cc1C(C)(C)C (stereo not drawn),.,81,.,.,.,.
CCCC(=O)NC(c1ccco1)c1cc(Cl)c2cccnc2c1O (stereo not drawn),.,69,.,.,.,.
CCOC(=O)N/N=C\c1ccc([N+](=O)[O-])o1,.,.,.,.,.,.
Cc1c(C(=O)NCc2ccc([N+](=O)[O-])cc2)sc(=O)n1Cc1ccc(-c2ccccc2)cc1,/,.,.,.,.,/
c1ccc(-c2cc3n(c2)CCc2ccccc2-3)cc1,.,.,.,57,.,.
O=C(NCC(O)c1nc2ccccc2[nH]1)c1cc2ccccc2[nH]1 (stereo not drawn),/,.,.,.,.,/
O=C(Nc1ccc(N2CCN(C(=O)c3ccccc3)CC2)cc1)c1cc2ccccc2o1,68.8,71.6,.,.,.,.
O=C(CN1C(=O)c2ccccc2S1(=O)=O)c1ccc(F)c(F)c1,.,.,.,.,.,46
O=S(=O)(NC1c2cccc3cccc(c23)C1Sc1ncccn1)c1ccccc1 (stereo not drawn),.,.,.,.,.,61
CCCN(CCC)c1nc(-c2ccccn2)nc2ccccc12,.,51.5,.,.,.,.
CCOC(=O)CC1(CCc2ccccc2)Oc2ccccc2O1,/,/,/,/,.,/
CCC(=O)Nc1cccc(-c2csc(-c3ccccc3)n2)c1,.,.,.,.,.,.
CN(C)C1(CNC(=O)Nc2ccccc2)CCCCC1,.,.,.,.,.,42
CC(O)(CC(=O)CC(=O)c1ccccc1)c1ccccc1 (stereo not drawn),.,52.4,.,.,.,.
CCCCN1CC(COCc2ccccc2)Oc2cccc(OCCN3C(=O)[C@@H]4[C@H](C3=O)C3C=C[C@H]4C3)c2S1(=O)=O (stereo partly drawn),.,59.1,.,.,.,.
O=C(/C=C/[C@H]1O[C@@H](n2ccc(=O)[nH]c2=O)[C@H](O)[C@@H]1O)NCC1CCCO1 (stereo partly drawn),/,.,.,.,.,/
COCCN1C[C@@H](CO)O[C@@H](n2cnc3c(N4CCCC4)ncnc32)C1,/,.,.,.,.,/
Cc1ccc([C@H]2C[C@H](O)[C@@H](n3cc(C4CC4)nn3)CN2C(=O)c2cccs2)cc1,/,.,.,.,.,.
COc1ccc(N(C(=O)Cn2nnc(-c3ccc(F)cc3)n2)C(C)C(=O)NC2CCCC2)cc1 (stereo not drawn),.,.,.,.,.,.

# Screens deposited in PubChem by several laboratories.
